Reference: PubChem BioAssay (NCATS)
Results filed as inconclusive are left out. Activity calls are given as the source filed them. Calls follow the shape of the dose curve; as a rule, active = well fitted cell-killing curve with a large enough effect; inconclusive = small, poorly fitted or top-dose-only effect, or effect the other way; inactive = flat fitted curve, though single readings scatter.

Tests used:
Assay in all cases: Primary qHTS to identify gynecologic anti-cancer compounds using libraries of approved drugs and bioactive compounds (AID 1345084); also: nearly all actives have a fitted effect of over 55% in size
C33A = conditions: Gynecologic cancer cell panel viability, ATPlite luminescence, 48 h; series mostly up to 57.5 µM
How it was run: (§1)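 Five-point cytotoxicity, 48 h drug exposure at 37 C, 5% CO2, on cells seeded 16 h beforehand. ATP content read by ATPlite luminescence.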

CAOV3 = conditions: Gynecologic cancer cell panel viability, ATPlite luminescence, 48 h; series mostly up to 57.5 µM
How it was run: as §1

CASKI = conditions: Gynecologic cancer cell panel viability, ATPlite luminescence, 48 h; series mostly up to 57.5 µM
How it was run: as §1

Es-2 = conditions: Gynecologic cancer cell panel viability, ATPlite luminescence, 48 h; series mostly up to 57.5 µM
How it was run: as §1

HeLa = conditions: Gynecologic cancer cell panel viability, ATPlite luminescence, 48 h; series mostly up to 57.5 µM
How it was run: as §1

Hek293T = conditions: Gynecologic cancer cell panel viability, ATPlite luminescence, 48 h, control line for the selectivity index; series mostly up to 57.5 µM
How it was run: as §1

JEG-3 = conditions: Gynecologic cancer cell panel viability, ATPlite luminescence, 48 h; series mostly up to 57.5 µM
How it was run: as §1

OV90 = conditions: Gynecologic cancer cell panel viability, ATPlite luminescence, 48 h; series mostly up to 57.5 µM
How it was run: as §1

PA-1 = conditions: Gynecologic cancer cell panel viability, ATPlite luminescence, 48 h; series mostly up to 57.5 µM
How it was run: as §1

SKOV3 = conditions: Gynecologic cancer cell panel viability, ATPlite luminescence, 48 h; series mostly up to 57.5 µM
How it was run: as §1

Tov-21-G = conditions: Gynecologic cancer cell panel viability, ATPlite luminescence, 48 h; series mostly up to 57.5 µM
How it was run: as §1

Tov112D = conditions: Gynecologic cancer cell panel viability, ATPlite luminescence, 48 h; series mostly up to 57.5 µM
How it was run: as §1
% is scaled to controls: 0 for no effect and ±100 for the full control effect.

COc1ccc(CNC(=O)c2cc(-c3cncc(C)c3)ncc2-c2nccs2)nc1OC
inactive: Potency (C33A) | Potency (CAOV3) | Potency (CASKI) | Potency (Es-2) | Potency (HeLa) | Potency (Hek293T) | Potency (JEG-3) | Potency (OV90) | Potency (PA-1) | Potency (SKOV3) | Potency (Tov-21-G) | Potency (Tov112D)

CN=C(N)NCCCCC/C=C(/C)CC(C)C1OC(=O)C(C)C(O)/C=C/C(C)C(O)CC(O)C(C)C(O)CCC(C)C(O)CC2(O)OC(CC(OC(=O)CC(=O)O)CC(O)CC(O)C(C)C(O)/C(C)=C/CCC1C)CC(O)C2O (stereo unspecified)
inactive: activity change, negative = cytotoxicity (C33A) 11.4% [at 11.6 µM] | activity change, negative = cytotoxicity (CAOV3) 12.9% [at 11.6 µM] | activity change, negative = cytotoxicity (CASKI) 9.88% [at 11.6 µM] | activity change, negative = cytotoxicity (Es-2) 0.226% [at 11.6 µM] | activity change, negative = cytotoxicity (HeLa) 3.51% [at 11.6 µM] | activity change, negative = cytotoxicity (Hek293T) 10.1% [at 11.6 µM] | activity change, negative = cytotoxicity (JEG-3) 16% [at 11.6 µM] | activity change, negative = cytotoxicity (OV90) 7.81% [at 11.6 µM] | activity change, negative = cytotoxicity (PA-1) 16.3% [at 11.6 µM] | activity change, negative = cytotoxicity (SKOV3) 0% [at 11.6 µM] | activity change, negative = cytotoxicity (Tov-21-G) 3.06% [at 11.6 µM] | activity change, negative = cytotoxicity (Tov112D) -6.61% [at 11.6 µM]

CC(=O)c1c(O)cc(O[C@@H]2O[C@H](CO)[C@@H](O)[C@H](O)[C@H]2O)cc1O
inactive: Potency (C33A) | Potency (CAOV3) | Potency (CASKI) | Potency (Es-2) | Potency (HeLa) | Potency (Hek293T) | Potency (JEG-3) | Potency (OV90) | Potency (PA-1) | Potency (SKOV3) | Potency (Tov-21-G) | Potency (Tov112D)

CC(C)C(N)C(=O)OCCOCn1cnc2c(=O)[nH]c(N)nc21 (stereo unspecified)
inactive: Potency (C33A) | Potency (CAOV3) | Potency (CASKI) | Potency (Es-2) | Potency (HeLa) | Potency (Hek293T) | Potency (JEG-3) | Potency (OV90) | Potency (PA-1) | Potency (SKOV3) | Potency (Tov-21-G) | Potency (Tov112D)

CCCC(=O)C1CCN(c2ncnc3c2CN(C(=O)c2ccc(-c4ccccc4)cc2)CC3)CC1
inactive: Potency (C33A) | Potency (CAOV3) | Potency (CASKI) | Potency (Es-2) | Potency (HeLa) | Potency (Hek293T) | Potency (JEG-3) | Potency (OV90) | Potency (PA-1) | Potency (SKOV3) | Potency (Tov-21-G) | Potency (Tov112D)

COc1cc(O)c2c(c1)C1=C[C@H](O)[C@@H](O)C[C@]1(C)OC2=O
inactive: Potency (C33A) | Potency (CAOV3) | Potency (CASKI) | Potency (Es-2) | Potency (HeLa) | Potency (Hek293T) | Potency (JEG-3) | Potency (OV90) | Potency (PA-1) | Potency (SKOV3) | Potency (Tov-21-G) | Potency (Tov112D)

CC/C=C\CCO[C@@H]1O[C@H](CO[C@@H]2OC[C@H](O)[C@H](O)[C@H]2O)[C@@H](O)[C@H](O)[C@H]1O
inactive: Potency (C33A) | Potency (CAOV3) | Potency (CASKI) | Potency (Es-2) | Potency (HeLa) | Potency (Hek293T) | Potency (JEG-3) | Potency (OV90) | Potency (PA-1) | Potency (SKOV3) | Potency (Tov-21-G) | Potency (Tov112D)

CC1(C)CC[C@]2(C(=O)O[C@@H]3O[C@H](CO)[C@@H](O)[C@H](O)[C@H]3O)CC[C@]3(C)C(=CCC4[C@@]5(C)C[C@@H](O)[C@H](O)[C@](C)(C=O)C5CC[C@]43C)[C@@H]2[C@@H]1O (stereo partly specified)
inactive: Potency (C33A) | Potency (CAOV3) | Potency (CASKI) | Potency (Es-2) | Potency (HeLa) | Potency (Hek293T) | Potency (JEG-3) | Potency (OV90) | Potency (PA-1) | Potency (SKOV3) | Potency (Tov-21-G) | Potency (Tov112D)

CCc1cc(CN2CC(C(=O)O)C2)sc1-c1noc(-c2ccc(Oc3ccccc3)cc2)n1
inactive: Potency (C33A) | Potency (CAOV3) | Potency (CASKI) | Potency (Es-2) | Potency (HeLa) | Potency (Hek293T) | Potency (JEG-3) | Potency (OV90) | Potency (PA-1) | Potency (SKOV3) | Potency (Tov-21-G) | Potency (Tov112D)

CC(=O)OC[C@]12[C@H](OC(C)=O)C(=O)[C@@H]3[C@@H](OC(C)=O)[C@@]14O[C@@]3(C)COC(=O)c1cccnc1[C@@H](C)[C@H](C)C(=O)O[C@@H]([C@H](O)[C@@H]2OC(C)=O)[C@]4(C)O
inactive: Potency (C33A) | Potency (CAOV3) | Potency (CASKI) | Potency (Es-2) | Potency (HeLa) | Potency (Hek293T) | Potency (JEG-3) | Potency (OV90) | Potency (PA-1) | Potency (SKOV3) | Potency (Tov-21-G) | Potency (Tov112D)

C=C(F)c1sc(CNCCCNc2cc(=O)c3ccccc3[nH]2)c(C)c1Br
inactive: Potency (C33A) | Potency (CAOV3) | Potency (CASKI) | Potency (Es-2) | Potency (HeLa) | Potency (Hek293T) | Potency (JEG-3) | Potency (OV90) | Potency (PA-1) | Potency (SKOV3) | Potency (Tov-21-G) | Potency (Tov112D)

CC(C)(O)/C=C/CC(C)(O)C1C(O)CC2(C)C3CCC4C(C)(C)C(=O)CCC4(C)C3CCC12C (stereo unspecified)
inactive: Potency (C33A) | Potency (CAOV3) | Potency (CASKI) | Potency (Es-2) | Potency (HeLa) | Potency (Hek293T) | Potency (JEG-3) | Potency (OV90) | Potency (PA-1) | Potency (SKOV3) | Potency (Tov-21-G) | Potency (Tov112D)

O=C(CC(c1ccccc1)c1ccccc1)N1CCN(C(c2ccccc2)c2ccccc2)CC1
inactive: Potency (C33A) | Potency (CAOV3) | Potency (CASKI) | Potency (Es-2) | Potency (HeLa) | Potency (Hek293T) | Potency (JEG-3) | Potency (OV90) | Potency (PA-1) | Potency (SKOV3) | Potency (Tov-21-G) | Potency (Tov112D)
